Measured values as given in PubChem BioAssay AID1159580 (chemical genetic matrix, 2015).
Out of some 5,500 compounds screened, about 2,000 (36%) were called active. Another 18% or so got no clear call; they are omitted. No stated cut-off is given here; in the data, active means normalized growth mostly below about 0.91 (no sharp cut-off); inconclusive means no clear call, values can overlap the other calls; inactive means mostly above about 0.92. Some of the results follow.

Assay: chemical genetic growth profiling, strain panel (AID 1159580);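 further: tested at 20 µM; growth read once vehicle control cultures reached saturation at 30 °C; 1 = growth at the plate median or of vehicle wells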
Details: growth OD

Measured: normalized growth

CC(N)Cc1ccc(O)cc1 (stereo unspecified)
inactive: S. cerevisiae deletion strains, locus YAL013W, strain DEP1, stronger effect = lower value 1.01 | S. cerevisiae deletion strains, locus YBR021W, strain FUR4, stronger effect = lower value 1.04 | S. cerevisiae deletion strains, locus YBR229C, strain ROT2, stronger effect = lower value 1.01 | S. cerevisiae deletion strains, locus YCL029C, strain bik1, stronger effect = lower value 1.02 | S. cerevisiae deletion strains, locus YDL035C, strain GPR1, stronger effect = lower value 1.02 | S. cerevisiae deletion strains, locus YDL074C, strain BRE1, stronger effect = lower value 1 | S. cerevisiae deletion strains, locus YDL101C, strain DUN1, stronger effect = lower value 1.02 | S. cerevisiae deletion strains, locus YDL134C, strain PPH21, stronger effect = lower value 1.01 | S. cerevisiae deletion strains, locus YDL185W, strain tfp1, stronger effect = lower value 1.01 | S. cerevisiae deletion strains, locus YDL192W, strain arf1, stronger effect = lower value 1.03 | S. cerevisiae deletion strains, locus YDR101C, strain arx1, stronger effect = lower value 1.01 | S. cerevisiae deletion strains, locus YDR150W, strain NUM1, stronger effect = lower value 1.01 | S. cerevisiae deletion strains, locus YDR162C, strain NBP2, stronger effect = lower value 1 | S. cerevisiae deletion strains, locus YDR318W, strain mcm21, stronger effect = lower value 1.03 | S. cerevisiae deletion strains, locus YDR388W, stronger effect = lower value 1.02 | S. cerevisiae deletion strains, locus YDR502C, strain sam2, stronger effect = lower value 1.01 | S. cerevisiae deletion strains, locus YEL061C, strain CIN8, stronger effect = lower value 1.02 | S. cerevisiae deletion strains, locus YER110C, stronger effect = lower value 1.02 | S. cerevisiae deletion strains, locus YER155C, strain BEM2, stronger effect = lower value 1 | S. cerevisiae deletion strains, locus YER167W, strain BCK2, stronger effect = lower value 1.03 | S. cerevisiae deletion strains, locus YGL078C, strain dbp3, stronger effect = lower value 1.02 | S. cerevisiae deletion strains, locus YGL086W, strain mad1, stronger effect = lower value 1.02 | S. cerevisiae deletion strains, locus YGL248W, strain PDE1, stronger effect = lower value 1.02 | S. cerevisiae deletion strains, locus YGR078C, strain PAC10, stronger effect = lower value 1.01 | S. cerevisiae deletion strains, locus YGR135W, strain pre9, stronger effect = lower value 1 | S. cerevisiae deletion strains, locus YGR229C, strain SMI1, stronger effect = lower value 1.01 | S. cerevisiae deletion strains, locus YGR252W, strain gcn5, stronger effect = lower value 1.04 | S. cerevisiae deletion strains, locus YHR030C, strain SLT2, stronger effect = lower value 1.01 | S. cerevisiae deletion strains, locus YHR079C, strain IRE1 (second series), stronger effect = lower value 1.03 | S. cerevisiae deletion strains, locus YHR094C, strain hxt1, stronger effect = lower value 1.01 | S. cerevisiae deletion strains, locus YHR129C, strain ARP1, stronger effect = lower value 1.03 | S. cerevisiae deletion strains, locus YHR200W, strain rpn10, stronger effect = lower value 1.01 | S. cerevisiae deletion strains, locus YIL066C, strain RNR3, stronger effect = lower value 1.01 | S. cerevisiae deletion strains, locus YIL073C, strain SPO22, stronger effect = lower value 1.07 | S. cerevisiae deletion strains, locus YIL125W, strain kgd1, stronger effect = lower value 1.02 | S. cerevisiae deletion strains, locus YIR030C, strain dcg1, stronger effect = lower value 1.02 | S. cerevisiae deletion strains, locus YJL095W, strain BCK1, stronger effect = lower value 1.02 | S. cerevisiae deletion strains, locus YJL134W, strain LCB3, stronger effect = lower value 1.01 | S. cerevisiae deletion strains, locus YJL168C, strain set2, stronger effect = lower value 1.01 | S. cerevisiae deletion strains, locus YJL187C, strain SWE1 (second series), stronger effect = lower value 1.02 | S. cerevisiae deletion strains, locus YJR043C, strain POL32, stronger effect = lower value 1.06 | S. cerevisiae deletion strains, locus YJR075W, strain HOC1, stronger effect = lower value 1.02 | S. cerevisiae deletion strains, locus YKL009W, strain mrt4, stronger effect = lower value 1.04 | S. cerevisiae deletion strains, locus YKL068W, stronger effect = lower value 1.01 | S. cerevisiae deletion strains, locus YKL085W, strain MDH1 (second series), stronger effect = lower value 1.02 | S. cerevisiae deletion strains, locus YKL085W, strain MDH1, stronger effect = lower value 1.02 | S. cerevisiae deletion strains, locus YKL190W, strain CNB1, stronger effect = lower value 1.01 | S. cerevisiae deletion strains, locus YKR001C, strain vps1, stronger effect = lower value 1.04 | S. cerevisiae deletion strains, locus YLR039C, strain RIC1, stronger effect = lower value 1.05 | S. cerevisiae deletion strains, locus YLR058C, strain SHM2, stronger effect = lower value 1.02 | S. cerevisiae deletion strains, locus YLR102C, strain apc9, stronger effect = lower value 1.02 | S. cerevisiae deletion strains, locus YLR262C, strain YPT6, stronger effect = lower value 1.01 | S. cerevisiae deletion strains, locus YLR268W, strain sec22, stronger effect = lower value 1.01 | S. cerevisiae deletion strains, locus YLR330W, strain CHS5, stronger effect = lower value 1.01 | S. cerevisiae deletion strains, locus YLR342W, strain FKS1 (second series), stronger effect = lower value 1.08 | S. cerevisiae deletion strains, locus YLR371W, strain rom2, stronger effect = lower value 1.02 | S. cerevisiae deletion strains, locus YLR418C, strain cdc73, stronger effect = lower value 0.995 | S. cerevisiae deletion strains, locus YML016C, strain PPZ1, stronger effect = lower value 1.02 | S. cerevisiae deletion strains, locus YML032C, strain rad52, stronger effect = lower value 1.04 | S. cerevisiae deletion strains, locus YML124C, strain tub3, stronger effect = lower value 1.01 | S. cerevisiae deletion strains, locus YMR078C, strain ctf18, stronger effect = lower value 1.03 | S. cerevisiae deletion strains, locus YMR223W, strain ubp8, stronger effect = lower value 1.03 | S. cerevisiae deletion strains, locus YMR263W, strain SAP30, stronger effect = lower value 1.01 | S. cerevisiae deletion strains, locus YMR307W, strain GAS1, stronger effect = lower value 1.08 | S. cerevisiae deletion strains, locus YNL067W, strain RPL9B, stronger effect = lower value 1.01 | S. cerevisiae deletion strains, locus YNL128W, strain TEP1, stronger effect = lower value 0.99 | S. cerevisiae deletion strains, locus YNL153C, strain GIM3, stronger effect = lower value 1.01 | S. cerevisiae deletion strains, locus YNL233W, strain BNI4, stronger effect = lower value 1.02 | S. cerevisiae deletion strains, locus YNL250W, strain rad50, stronger effect = lower value 1.01 | S. cerevisiae deletion strains, locus YNL271C, strain bni1, stronger effect = lower value 1.02 | S. cerevisiae deletion strains, locus YNL298W, strain CLA4, stronger effect = lower value 1.03 | S. cerevisiae deletion strains, locus YNL307C, strain MCK1, stronger effect = lower value 1.03 | S. cerevisiae deletion strains, locus YNL322C, strain KRE1, stronger effect = lower value 1.01 | S. cerevisiae deletion strains, locus YNR052C, strain pop2, stronger effect = lower value 1.01 | S. cerevisiae deletion strains, locus YOL006C, strain TOP1, stronger effect = lower value 1.07 | S. cerevisiae deletion strains, locus YOL012C, strain htz1 1.46 | S. cerevisiae deletion strains, locus YOL147C, strain pex11, stronger effect = lower value 1.02 | S. cerevisiae deletion strains, locus YOR061W, strain CKA2, stronger effect = lower value 1.01 | S. cerevisiae deletion strains, locus YOR069W, strain VPS5, stronger effect = lower value 1.02 | S. cerevisiae deletion strains, locus YOR136W, strain idh2, stronger effect = lower value 1.01 | S. cerevisiae deletion strains, locus YOR144C, strain elg1, stronger effect = lower value 1.01 | S. cerevisiae deletion strains, locus YOR184W, strain ser1, stronger effect = lower value 1.04 | S. cerevisiae deletion strains, locus YOR316C, strain cot1, stronger effect = lower value 1.02 | S. cerevisiae deletion strains, locus YPL055C, strain LGE1, stronger effect = lower value 0.982 | S. cerevisiae deletion strains, locus YPL241C, strain CIN2, stronger effect = lower value 1.01 | S. cerevisiae deletion strains, locus YPR119W, strain clb2, stronger effect = lower value 1.01 | S. cerevisiae deletion strains, locus YPR141C, strain kar3, stronger effect = lower value 1.02 | S. cerevisiae deletion strains, locus YPR163C, strain tif3, stronger effect = lower value 1.02 | S. cerevisiae deletion strains, locus YPR167C, strain met16, stronger effect = lower value 1.02 | S. cerevisiae deletion strains, strain wtn01, stronger effect = lower value 1.01 | S. cerevisiae strains, strain wild type, stronger effect = lower value 1.01
